Measured potencies and affinities stand elsewhere. Activity calls are given as the source filed them.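 Rule for the calls: active = fitted half-maximal dose no more than twice the top valid tested dose, for compounds that lower signal; inconclusive = fit invalid, or curve flat with activity between -70 and -30; inactive = potency past limit, curve flat within ±30, or signal increasing.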
biological target: NAD-dependent protein deacylase sirtuin-5, mitochondrial (Homo sapiens) (UniProt Q9NXA8); assay: SIRT5 deacylase inhibitors, dose response, biochemical, fluorescence imaging, cherry-pick, set 6 (AID 720597); conditions: Purified SirT5, succinyl-peptide-AMC/trypsin fluorescence; series mostly up to 15 µM;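 note: lower AMC signal can also come from blocking the trypsin step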
Sequence (Q9NXA8 whole entry, looked up): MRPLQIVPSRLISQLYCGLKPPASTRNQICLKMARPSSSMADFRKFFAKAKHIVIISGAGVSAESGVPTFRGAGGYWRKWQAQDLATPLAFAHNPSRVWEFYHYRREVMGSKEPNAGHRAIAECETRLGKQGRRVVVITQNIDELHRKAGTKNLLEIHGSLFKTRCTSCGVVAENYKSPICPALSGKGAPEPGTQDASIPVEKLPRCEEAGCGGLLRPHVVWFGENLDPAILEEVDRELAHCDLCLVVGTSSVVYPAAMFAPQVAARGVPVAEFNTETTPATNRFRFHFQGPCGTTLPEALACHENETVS

outcome, inactive:
COc1cccc(NC(=O)N(C)C[C@H]2Oc3ncc(C4=CCCCC4)cc3C(=O)N([C@H](C)CO)C[C@@H]2C)c1, O=C(NCC[C@@H]1CC[C@@H](NS(=O)(=O)c2cccc(F)c2)[C@@H](CO)O1)C1CCOCC1, COc1ccc(NC(=O)N(C)C[C@@H]2Oc3cc(C#CCC(C)C)ccc3S(=O)(=O)N([C@H](C)CO)C[C@@H]2C)cc1, C[C@@H]1CCCCO[C@@H](CN(C)C(=O)Nc2ccc(C(F)(F)F)cc2)[C@H](C)CN([C@H](C)CO)C(=O)c2cc(NS(=O)(=O)c3ccc(Cl)cc3)ccc2O1, COc1ccc(S(=O)(=O)N(C)C[C@@H]2Oc3ccc(NC(=O)CCC(F)(F)F)cc3C(=O)N([C@H](C)CO)C[C@H]2C)cc1, C[C@H](CO)N1C[C@H](C)[C@H](CN(C)C(=O)Nc2cc(F)ccc2F)Oc2cc(/C=C/c3ccccc3)ccc2S1(=O)=O, Cc1ccc(S(=O)(=O)N(C)C[C@@H]2OCCCC[C@H](C)Oc3ccc(NS(=O)(=O)c4ccc(Cl)cc4)cc3C(=O)N([C@H](C)CO)C[C@@H]2C)cc1, Cc1ccc(S(=O)(=O)N(C)C[C@H]2OCCCC[C@H](C)Oc3ccc(NS(=O)(=O)c4ccccc4)cc3C(=O)N([C@H](C)CO)C[C@H]2C)cc1, CC(C)CC#Cc1cnc2c(c1)C(=O)N([C@H](C)CO)C[C@H](C)[C@H](CN(C)CC1CCOCC1)O2, Cc1noc(C)c1S(=O)(=O)N(C)C[C@H]1Oc2ccc(NC(=O)Cn3cnnn3)cc2CC(=O)N([C@H](C)CO)C[C@H]1C, C[C@H](CO)N1C[C@H](C)[C@@H](CN(C)C(=O)C2CCOCC2)Oc2ncc(-c3ccccc3)cc2C1=O, COc1ccccc1-c1ccc2c(c1)O[C@@H](CN(C)S(=O)(=O)c1ccccc1)[C@H](C)CN([C@H](C)CO)S2(=O)=O, C[C@H](CO)N1C[C@H](C)[C@@H](CN(C)Cc2ccccc2)Oc2ccc(N(C)C)cc2C1=O, COc1ccccc1-c1ccc2c(c1)O[C@H](CN(C)S(=O)(=O)c1ccccc1)[C@@H](C)CN([C@@H](C)CO)S2(=O)=O, C[C@@H]1CN([C@H](C)CO)C(=O)Cc2cc(NC(=O)Nc3ccc(F)cc3)ccc2O[C@H]1CN(C)C, C[C@H](O)C#Cc1cnc2c(c1)C(=O)N([C@H](C)CO)C[C@H](C)[C@@H](CN(C)CC1CCCC1)O2, Cc1ccccc1S(=O)(=O)N1CCCCN2[C@H](CO)[C@@H](c3ccc(-c4ccccc4)cc3)[C@H]2C1, CCCC#Cc1ccc2c(c1)O[C@@H](CN(C)CC1CCOCC1)[C@H](C)CN([C@H](C)CO)S2(=O)=O, CO[C@@H]1CC[C@@H]2CCOc3c(C#N)cccc3C(=O)N(C)C[C@@H](OC)[C@@H](C)C(=O)N(C)C[C@@H]1O2, CC(C)[C@@H](C)NC(=O)N(C)C[C@@H]1OCc2ccccc2-c2c(n(C)c3ccccc23)C(=O)N([C@@H](C)CO)C[C@@H]1C, Cc1ccc(S(=O)(=O)N(C)C[C@@H]2OCCCC[C@H](C)Oc3ccc(NS(=O)(=O)c4ccc(F)cc4)cc3C(=O)N([C@H](C)CO)C[C@H]2C)cc1, Cc1ccc(S(=O)(=O)N(C)C[C@@H]2OCCCC[C@H](C)Oc3ccc(NS(=O)(=O)c4ccc(Cl)cc4)cc3C(=O)N([C@@H](C)CO)C[C@H]2C)cc1, COc1ccc(S(=O)(=O)N(C)C[C@H]2OCCCC[C@H](C)Oc3ccc(NS(=O)(=O)c4ccc(C)cc4)cc3C(=O)N([C@H](C)CO)C[C@H]2C)cc1, C[C@@H]1CN([C@H](C)CO)C(=O)c2c(c3ccccc3n2C)-c2ccccc2CO[C@H]1CN(C)S(=O)(=O)c1ccc([N+](=O)[O-])cc1, COc1ccc(NC(=O)Nc2cccc3c2O[C@@H](CN(C)Cc2ccc(C(F)(F)F)cc2)[C@@H](C)CN([C@H](C)CO)C3=O)cc1, N#C[C@H]1[C@@H](c2ccccc2-c2ccccc2)[C@@H](CO)N1c1ncc(-c2ccccc2)s1, COc1ccc(S(=O)(=O)N(C)C[C@H]2OCCCC[C@@H](C)Oc3ccc(NS(=O)(=O)c4ccc(C)cc4)cc3C(=O)N([C@@H](C)CO)C[C@@H]2C)cc1, Cc1ccc(S(=O)(=O)Nc2ccc3c(c2)C(=O)N([C@@H](C)CO)C[C@H](C)[C@@H](CN(C)C(=O)Nc2ccc(C(F)(F)F)cc2)OCCCC[C@@H](C)O3)cc1, COc1ccc(S(=O)(=O)N2CCCCN3[C@H](CO)[C@H](c4ccc(C#CC(C)C)cc4)[C@H]3C2)cc1
